# Reference: PubChem BioAssay (NCI)
# This is part of a sample that, as a whole, favours compounds with a hit. Of some 83,000 tested, about 20% had one in any assay.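 The endpoint reported here, percent growth, reads 100 for growth as untreated, 0 for no net growth and -100 for all cells dead.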 Unmarked numbers belong to inactive results. Calls of active or inactive are those of the source. Rule for the calls: active = growth percent below 10; inactive = the rest.
# Tested on: MDA-MB-468 breast
# Experiment: NCI-60 one-dose screen, 48 h (100 = growth as untreated, 0 = no growth, -100 = all killed)
# Conditions: 10 µM unless noted
row,Structure (SMILES),growth
1,COc1ccc(OC)c(/C=C/[C@H]2O[C@@H](C)[C@H](O)[C@@H]2O)c1,114%
2,Cn1cnc2c(F)c(Nc3ccc(Br)cc3F)c(C(=O)NOCCO)cc21,97.3%
3,O=C(Cc1ccc(/C=C/C(=O)c2ncc[nH]2)cc1)Nc1ccc(F)cc1,4.59% (active)
4,CC/C=C\C[C@H](O)C/C=C1/C(=O)C=C[C@@H]1C/C=C\CCCC(=O)N(C)C,-67.8% (active)
